For part of these data: Measured potencies and affinities stand elsewhere.
Key:
Parameters in all cases: scale not given: direction of the effect not stated beside the values
[1] = target: Protein translocase subunit SecA (Escherichia coli (strain K12)) (UniProt P10408); test: Assay to Identify E. coli SecA ATPase Inhibitors; format: functional; conditions: 30 µM
[2] = target: T1, Ubiquitin-activating enzyme e1, putative (Leishmania donovani (strain BPK282A1)) (UniProt E9BSI1); test: Leishmania donovani Ubiquitin Activating Enzyme (LdE1); format: functional; conditions: 30 µM
T1 sequence (whole entry): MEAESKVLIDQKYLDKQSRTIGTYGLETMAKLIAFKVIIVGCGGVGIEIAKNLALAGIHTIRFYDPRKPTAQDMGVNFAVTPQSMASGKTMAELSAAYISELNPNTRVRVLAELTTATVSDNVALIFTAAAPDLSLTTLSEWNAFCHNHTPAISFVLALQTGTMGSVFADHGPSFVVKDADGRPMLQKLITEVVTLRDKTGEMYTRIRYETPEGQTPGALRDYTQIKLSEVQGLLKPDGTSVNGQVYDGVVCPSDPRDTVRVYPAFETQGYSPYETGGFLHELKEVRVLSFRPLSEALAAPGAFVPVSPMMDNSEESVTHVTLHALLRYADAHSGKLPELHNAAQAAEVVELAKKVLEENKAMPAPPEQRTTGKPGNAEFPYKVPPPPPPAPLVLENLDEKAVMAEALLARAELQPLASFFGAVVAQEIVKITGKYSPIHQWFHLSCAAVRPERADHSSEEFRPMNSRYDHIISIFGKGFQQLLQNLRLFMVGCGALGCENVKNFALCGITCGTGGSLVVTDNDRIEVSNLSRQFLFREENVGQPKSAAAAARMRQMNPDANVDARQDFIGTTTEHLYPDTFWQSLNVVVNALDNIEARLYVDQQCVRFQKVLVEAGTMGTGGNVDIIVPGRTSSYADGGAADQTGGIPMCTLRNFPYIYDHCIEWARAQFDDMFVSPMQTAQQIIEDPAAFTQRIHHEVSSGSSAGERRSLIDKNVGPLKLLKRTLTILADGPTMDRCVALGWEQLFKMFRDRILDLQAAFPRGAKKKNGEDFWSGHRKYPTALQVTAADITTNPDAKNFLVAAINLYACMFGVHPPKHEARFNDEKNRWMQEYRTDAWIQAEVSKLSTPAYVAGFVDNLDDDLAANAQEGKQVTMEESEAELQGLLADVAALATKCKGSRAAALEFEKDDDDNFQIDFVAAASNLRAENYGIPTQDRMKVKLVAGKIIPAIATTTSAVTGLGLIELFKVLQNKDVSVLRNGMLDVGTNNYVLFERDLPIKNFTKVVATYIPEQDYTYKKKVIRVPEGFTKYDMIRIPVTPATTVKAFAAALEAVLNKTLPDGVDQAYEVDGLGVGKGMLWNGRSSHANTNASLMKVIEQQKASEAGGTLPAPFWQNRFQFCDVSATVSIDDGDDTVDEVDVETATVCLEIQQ

[3] = target: AMP-activated protein kinase, AMPK (Homo sapiens) (UniProt P54646+O43741+P54619+Q9UGJ0+Q9Y478+Q13131+Q9UGI9); test: AMP-dependent Kinase enzyme assay. An in vitro enzyme assay that detects ADP turnover that is directly proportional to AMPK activity. This uses naive AMPK that is activated during the assay with MK-8722; format: functional; conditions: 30 µM
[4] = target: Sialic acid-binding Ig-like lectin 9 (Homo sapiens) (UniProt Q9Y336); test: Hs-Siglec9 ALPHAscreen SOP 20170721; conditions: 10 µM
[5] = system: Trypanosoma cruzi; test: Trypanosoma cruzi phosphomannomutase and mannose-1-phosphate guanylyltransferase assay; format: functional; conditions: 10 µM
[6] = target: T2, Arginase-2, mitochondrial (Homo sapiens) (UniProt P78540); test: in vitro enzyme assay to detect the production of urea directly proportional to the activity of Arginase II; format: functional; conditions: 33.3 µM; note: in the data most compounds retested in dose-response had high values
T2 sequence (whole entry): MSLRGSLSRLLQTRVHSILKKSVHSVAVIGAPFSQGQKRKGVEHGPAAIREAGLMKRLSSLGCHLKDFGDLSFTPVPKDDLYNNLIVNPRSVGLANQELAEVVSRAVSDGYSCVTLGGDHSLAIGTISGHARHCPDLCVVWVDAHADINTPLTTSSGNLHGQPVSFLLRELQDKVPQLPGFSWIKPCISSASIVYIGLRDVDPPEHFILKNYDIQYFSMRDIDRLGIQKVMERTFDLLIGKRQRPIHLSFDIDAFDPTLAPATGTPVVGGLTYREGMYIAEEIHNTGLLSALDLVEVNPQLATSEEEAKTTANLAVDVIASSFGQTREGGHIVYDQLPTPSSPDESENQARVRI

[7] = target: T3, Proteasome subunit beta (Trypanosoma cruzi) (UniProt O96673); test: Trypanosoma cruzi proteasome chymotrypsin-like activity (TcProtChymo) assay.; note: in the data most compounds retested in dose-response had high values; format: functional; conditions: 9.37 µM
T3 sequence (whole entry): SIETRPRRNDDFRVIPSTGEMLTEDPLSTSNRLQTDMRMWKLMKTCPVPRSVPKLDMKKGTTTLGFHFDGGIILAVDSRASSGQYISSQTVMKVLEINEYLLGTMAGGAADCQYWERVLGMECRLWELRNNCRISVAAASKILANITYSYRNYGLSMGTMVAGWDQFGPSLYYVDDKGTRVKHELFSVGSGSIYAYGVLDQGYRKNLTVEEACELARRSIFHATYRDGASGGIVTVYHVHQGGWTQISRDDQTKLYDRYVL

[8] = organism: Homo sapiens; test: To identify inhibition of the IFN signalling (Jak-Stat) pathway via expression of an eGFP reporter gene under the control of an IFN-stimulated response element (ISRE) containing MxA promoter.; format: functional; conditions: 30 µM
[9] = target: T4, Tyrosyl-tRNA synthetase, putative (Trypanosoma cruzi (strain CL Brener)) (UniProt Q4DSP6); test: Trypanosoma cruzi tyrosyl tRNA synthetase (TcYRS) _High Tyrosine SOP; format: functional; conditions: 30 µM; note: in the data most compounds retested in dose-response had high values
T4 sequence (whole entry): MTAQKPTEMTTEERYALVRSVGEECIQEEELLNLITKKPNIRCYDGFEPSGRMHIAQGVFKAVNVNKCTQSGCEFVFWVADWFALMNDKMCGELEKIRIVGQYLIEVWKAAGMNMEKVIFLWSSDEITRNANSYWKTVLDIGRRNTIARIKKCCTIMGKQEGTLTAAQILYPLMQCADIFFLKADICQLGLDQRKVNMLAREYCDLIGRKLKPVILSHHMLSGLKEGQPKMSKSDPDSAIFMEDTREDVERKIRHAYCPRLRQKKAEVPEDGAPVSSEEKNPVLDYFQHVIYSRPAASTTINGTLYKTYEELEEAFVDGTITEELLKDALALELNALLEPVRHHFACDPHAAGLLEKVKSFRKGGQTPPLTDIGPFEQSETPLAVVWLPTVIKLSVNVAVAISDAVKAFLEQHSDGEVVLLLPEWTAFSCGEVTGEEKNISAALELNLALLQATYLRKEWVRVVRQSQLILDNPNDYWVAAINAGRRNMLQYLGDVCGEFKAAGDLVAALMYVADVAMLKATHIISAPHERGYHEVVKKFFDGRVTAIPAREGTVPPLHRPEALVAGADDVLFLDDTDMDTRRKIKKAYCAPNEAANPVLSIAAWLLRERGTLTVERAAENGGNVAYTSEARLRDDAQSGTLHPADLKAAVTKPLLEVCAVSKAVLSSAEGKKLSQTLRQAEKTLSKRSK

[10] = target: T4, Tyrosyl-tRNA synthetase, putative (Trypanosoma cruzi (strain CL Brener)); test: Trypanosoma cruzi tyrosyl tRNA synthetase (TcYRS) SOP; format: functional; conditions: 30 µM
[11] = target: Chromo domain-containing protein 1 (Saccharomyces cerevisiae (strain ATCC 204508 / S288c) (Baker's yeast)) (UniProt P32657); test: ScCHD-1 Enzyme Inhibition Assay; format: functional; conditions: 30 µM; note: in the data most compounds retested in dose-response had high values
Chain of Chromo domain-containing protein 1 (Saccharomyces cerevisiae (strain ATCC 204508 / S288c) (Baker's yeast)) (P32657 whole entry, the tested form may be a part): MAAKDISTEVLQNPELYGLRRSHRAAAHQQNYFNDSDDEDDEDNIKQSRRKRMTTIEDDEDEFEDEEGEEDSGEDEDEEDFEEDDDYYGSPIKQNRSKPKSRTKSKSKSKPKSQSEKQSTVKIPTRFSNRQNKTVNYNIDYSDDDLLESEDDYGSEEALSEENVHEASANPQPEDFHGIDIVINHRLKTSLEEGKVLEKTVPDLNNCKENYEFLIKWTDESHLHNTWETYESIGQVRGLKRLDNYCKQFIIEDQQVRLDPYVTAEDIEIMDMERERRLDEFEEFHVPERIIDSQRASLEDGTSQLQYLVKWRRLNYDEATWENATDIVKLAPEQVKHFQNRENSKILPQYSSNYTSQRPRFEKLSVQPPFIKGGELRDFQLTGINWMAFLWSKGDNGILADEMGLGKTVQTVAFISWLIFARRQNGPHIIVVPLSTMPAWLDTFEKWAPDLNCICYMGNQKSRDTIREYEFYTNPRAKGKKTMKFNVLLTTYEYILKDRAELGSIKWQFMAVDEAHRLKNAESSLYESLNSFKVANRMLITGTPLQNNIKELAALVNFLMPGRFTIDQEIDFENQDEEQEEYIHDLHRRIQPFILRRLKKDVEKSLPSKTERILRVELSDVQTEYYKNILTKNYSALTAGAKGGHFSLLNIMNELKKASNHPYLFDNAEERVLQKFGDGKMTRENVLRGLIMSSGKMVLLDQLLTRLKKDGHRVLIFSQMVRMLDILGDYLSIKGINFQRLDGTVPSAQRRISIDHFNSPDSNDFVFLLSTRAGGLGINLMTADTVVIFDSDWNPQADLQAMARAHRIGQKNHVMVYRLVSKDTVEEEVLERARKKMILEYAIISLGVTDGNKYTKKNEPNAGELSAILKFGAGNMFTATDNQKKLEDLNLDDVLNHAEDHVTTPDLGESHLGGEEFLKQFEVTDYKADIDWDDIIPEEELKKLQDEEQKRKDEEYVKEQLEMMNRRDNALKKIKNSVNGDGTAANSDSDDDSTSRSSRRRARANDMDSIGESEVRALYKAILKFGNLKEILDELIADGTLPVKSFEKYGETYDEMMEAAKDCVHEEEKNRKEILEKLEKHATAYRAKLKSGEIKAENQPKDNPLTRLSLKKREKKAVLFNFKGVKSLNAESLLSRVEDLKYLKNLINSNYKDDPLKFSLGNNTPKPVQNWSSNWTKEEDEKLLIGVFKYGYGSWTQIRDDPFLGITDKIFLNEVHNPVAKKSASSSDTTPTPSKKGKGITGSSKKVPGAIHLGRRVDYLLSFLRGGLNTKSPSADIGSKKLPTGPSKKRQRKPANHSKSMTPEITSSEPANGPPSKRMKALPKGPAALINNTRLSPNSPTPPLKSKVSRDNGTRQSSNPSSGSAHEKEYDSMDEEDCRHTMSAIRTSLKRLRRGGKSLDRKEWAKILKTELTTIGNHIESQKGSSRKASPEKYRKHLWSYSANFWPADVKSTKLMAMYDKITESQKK

Chain of Sialic acid-binding Ig-like lectin 9 (Homo sapiens) (Q9Y336 whole entry): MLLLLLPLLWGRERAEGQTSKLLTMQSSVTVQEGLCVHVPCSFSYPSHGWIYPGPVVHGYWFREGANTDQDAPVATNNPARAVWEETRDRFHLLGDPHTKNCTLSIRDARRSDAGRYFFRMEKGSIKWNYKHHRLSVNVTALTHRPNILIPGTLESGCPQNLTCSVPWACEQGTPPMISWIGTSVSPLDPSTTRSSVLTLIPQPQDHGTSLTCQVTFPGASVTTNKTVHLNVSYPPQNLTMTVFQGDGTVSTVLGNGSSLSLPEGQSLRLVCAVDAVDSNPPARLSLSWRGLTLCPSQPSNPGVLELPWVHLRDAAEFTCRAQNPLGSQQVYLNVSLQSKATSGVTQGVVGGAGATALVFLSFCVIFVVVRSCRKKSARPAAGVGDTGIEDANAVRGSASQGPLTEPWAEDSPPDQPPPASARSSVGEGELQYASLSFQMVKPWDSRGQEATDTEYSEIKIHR
Chain of Protein translocase subunit SecA (Escherichia coli (strain K12)) (P10408 whole entry): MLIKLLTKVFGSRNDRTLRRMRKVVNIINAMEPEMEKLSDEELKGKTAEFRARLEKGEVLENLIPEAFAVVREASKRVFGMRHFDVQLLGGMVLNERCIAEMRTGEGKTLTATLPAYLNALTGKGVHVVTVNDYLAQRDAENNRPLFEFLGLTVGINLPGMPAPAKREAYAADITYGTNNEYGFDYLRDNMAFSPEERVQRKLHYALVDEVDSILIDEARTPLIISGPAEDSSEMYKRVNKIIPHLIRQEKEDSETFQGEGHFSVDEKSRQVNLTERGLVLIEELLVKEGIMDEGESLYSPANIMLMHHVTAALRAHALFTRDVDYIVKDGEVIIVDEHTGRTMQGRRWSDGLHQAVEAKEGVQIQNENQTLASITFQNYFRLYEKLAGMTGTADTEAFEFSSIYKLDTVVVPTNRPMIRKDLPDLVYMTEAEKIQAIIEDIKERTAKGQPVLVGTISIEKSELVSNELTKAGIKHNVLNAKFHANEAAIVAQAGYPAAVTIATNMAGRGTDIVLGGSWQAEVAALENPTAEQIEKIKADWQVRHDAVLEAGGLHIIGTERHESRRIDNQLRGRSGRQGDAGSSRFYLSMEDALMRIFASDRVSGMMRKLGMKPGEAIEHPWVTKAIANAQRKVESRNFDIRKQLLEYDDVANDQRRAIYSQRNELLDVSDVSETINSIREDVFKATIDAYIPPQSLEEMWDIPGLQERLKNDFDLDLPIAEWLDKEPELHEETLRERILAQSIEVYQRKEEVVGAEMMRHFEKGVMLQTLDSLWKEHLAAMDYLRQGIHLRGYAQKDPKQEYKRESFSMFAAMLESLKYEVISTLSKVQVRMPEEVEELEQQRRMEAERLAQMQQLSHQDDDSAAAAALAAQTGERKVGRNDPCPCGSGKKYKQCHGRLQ

Row | SMILES | Percent Effect [1] | Percent Effect [2] | Percent Effect [3] | Percent Effect [4] | Percent Effect [5] | Percent Effect [6] | Percent Effect [7] | Percent Effect [8] | Percent Effect [9] | Percent Effect [10] | Percent Effect [11]
1 | Cc1cnn(CCNCc2ccccc2C#N)c1 | -7.98% | 5.41% | -2.49% | 6.11% | -5.11% | -0.554% | 5.21% | 14.9% | -1.98% | -1.22% | 1.22%
2 | Cc1nc(CN2CCC(N(C)Cc3noc(C(C)C)n3)C2)cs1 (stereo unspecified) | 1.43% | -24.7% | -8.83% | 5.3% | -5.68% | -4.54% | 19% | 26% | 4.3% | 2.5% | -4.7%
3 | CC(C)(C)c1ncc(C(=O)NCCNC(=O)c2ccccc2)s1 | -3.42% | 21.1% | -4.68% | 1.92% | -3.64% | 0.36% | 10.7% | 12.2% | 7.39% | 18.5% | -4.66%
4 | CCOc1cc(CN(C)CCOC)ccc1OC(F)F | -7.96% | -2.6% | 2.19% | -0.762% | -9.34% | 1.38% | 10.3% | -3.34% | 0% | -1.24% | 0.485%
5 | COCc1ccccc1CNc1cc(N2CCCC2CO)ncn1 (stereo unspecified) | -4.86% | 18.2% | -4.12% | 3.3% | -2.43% | 1.07% | 11.7% | 7.92% | 5.83% | 19.5% | -6.07%
6 | O=C1CCC2(CCN(c3ncc(F)cn3)CC2)N1CCN1CCCC1 | -2.97% | 7.79% | -0.558% | -6.43% | -2.07% | 1.94% | 21.4% | 12.5% | 1.06% | 3.85% | -7.84%
7 | Cc1cccc(C)c1OCCNC(=O)NC(C)c1nncn1C (stereo unspecified) | -5.7% | 15.6% | -1.02% | -14.1% | 5% | -2.32% | 25.8% | 18.1% | 8.57% | 23.5% | -21.4%
8 | O=C1COC2(CCN(CC3CC3)CC2)CN1c1ccccc1 | -0.394% | 2.74% | -5.09% | 8.07% | 4.17% | -2% | 18.6% | -21.4% | 9.38% | 8.64% | -1.91%
9 | Cc1nccn1CC1CCCN1S(=O)(=O)Cc1ccon1 (stereo unspecified) | -1.65% | 20.2% | -1.52% | -6.85% | 3.68% | -6.84% | 14% | 7.78% | 5.42% | 3.8% | -7.21%
10 | COc1cc(C)ccc1OCCC(=O)N1CCCC1Cn1cccn1 (stereo unspecified) | -6.85% | 15.8% | -7.6% | 14.4% | 3.64% | -1.44% | 0.254% | 1.25% | 5.42% | 13.6% | -6.6%
11 | Cc1occc1C(=O)N1CCOCC2(CCN(Cc3nccs3)C2)C1 (stereo unspecified) | -0.601% | 2.6% | 0.286% | 7.22% | -0.688% | 5.52% | 9.82% | -13.2% | -3.23% | -6.17% | 2.92%
12 | COc1ccc(-c2noc(CN3CCc4cncnc4C3)n2)cc1 | -3.37% | -15.8% | -14.9% | 2.94% | 7.52% | 0% | 18.6% | 8.69% | 8.33% | 9.76% | 25%
13 | CCc1nc(CCNC(=O)Nc2ccc(C(=O)NC)cc2C)cs1 | -9.57% | 0% | -0.875% | 3.65% | -3.8% | -3.65% | 4.18% | 40.4% | -2.73% | -1.24% | -1.65%
14 | COCCN(C)CCN1CC2(CCN(C(=O)C3CCOC3)CC2)OC1=O (stereo unspecified) | -4.65% | 18.2% | 9.58% | 7.65% | 5.21% | -12.4% | 23.1% | 6.21% | 7.53% | 18.5% | -7.01%
15 | COc1ncccc1NC(=O)C1CCS(=O)(=O)C1 (stereo unspecified) | -5.85% | 20.8% | -1.47% | -3.58% | -5.99% | -1.07% | 3.21% | 19.2% | 3.88% | 12.2% | -9.93%
16 | Cc1ccc2c(c1)C1(CCNCC1)CN2C(=O)CN(C)C | -3.67% | 10.8% | 5.31% | -2.86% | -7.14% | 1.59% | 15.7% | 14.1% | 5.41% | 12.8% | -2.47%
17 | COc1ccc(CN2CCc3ncnc(C4CCOC4)c3CC2)cc1 (stereo unspecified) | -3.47% | 5.33% | -1.49% | -6.97% | 5.41% | -40.3% | 5.13% | 13.6% | 0% | 7.5% | -7.3%
18 | Cc1nc(N2CCN(C(=O)c3ccccc3)CC2)c2c(n1)c(C)nn2C | -0.87% | 12% | 3.25% | 0% | -0.393% | -12.8% | 12.9% | 25.6% | 6.35% | 10.3% | -10.1%
19 | CN(Cc1ccc(OC(F)F)cc1)C(=O)CS(=O)(=O)c1ccc(Cl)cc1 | -4.93% | -2.7% | -0.333% | 6.3% | 8.49% | -1.91% | 0.345% | 3.29% | -5.82% | 0% | -1.75%
20 | O=C1N(Cc2cccc(F)c2F)CCCC1(O)CN1CCCOCC1 (stereo unspecified) | -6.11% | -5.33% | -3.73% | 6.26% | 1.46% | 0% | 5.06% | 5.93% | 4.92% | 11.1% | -4.58%
21 | O=C(c1ccno1)N1CC[C@@H]2O[C@@H](COCCN3CCCC3)CC[C@@H]21 | -3.63% | 10.8% | 1.12% | -3.29% | 1.66% | -1.59% | 21.2% | -0.519% | 5.41% | 15.4% | -2.39%
